Results filed as inconclusive are left out. Active and inactive are the calls of the source. Rule for the calls, unless noted: active = hit-call score of the fitted dose curve at least 0.9, where 1 is the maximum; inactive = score below 0.9.
Key:
[1] = read-out: succinate dehydrogenase complex iron sulfur subunit B (SDHB), SDHB (gene 6390); assay: LTEA_HepaRG_SDHB: Life Technologies and Expression Analysis (LTEA) Assay for succinate dehydrogenase complex iron sulfur subunit B (SDHB) using HepaRG (AID 2283528); settings: mRNA level, 48 h; actives raise or lower the signal
Outline: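 A human HepaRG culture in serum-free induction medium received test chemicals for 48 h over an eight-point range capped at 100 uM. SDHB expression change was quantified by qRT-PCR.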

[2] = read-out: solute carrier (SLCO1B1), SLCO1B1 (gene 10599); assay: LTEA_HepaRG_SLCO1B1: Life Technologies and Expression Analysis (LTEA) Assay for solute carrier (SLCO1B1) using HepaRG (AID 2283530); settings: mRNA level, 48 h; actives raise or lower the signal
Outline: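 Human HepaRG cultures treated for 48 h with an eight-concentration half-log series topping at 100 uM; SLCO1B1 measured by qRT-PCR and fitted bidirectionally relative to DMSO.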

[3] = read-out: sulfotransferase 2A1 (SULT2A1), SULT2A1 (gene 6822); assay: LTEA_HepaRG_SULT2A1: Life Technologies and Expression Analysis (LTEA) Assay for sulfotransferase 2A1 (SULT2A1) using HepaRG (AID 2283531); settings: mRNA level, 48 h; actives raise or lower the signal
Outline: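 Gene-expression endpoint in a human liver cell line: SULT2A1 mRNA change after 48 h chemical treatment, curves fitted in both directions relative to 0.5% DMSO vehicle. Concentrations spanned eight half-log steps from 100 uM.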

[4] = read-out: Transforming Growth Factor (TGFA), TGFA (gene 7039); assay: LTEA_HepaRG_TGFA: Life Technologies and Expression Analysis (LTEA) Assay for Transforming Growth Factor (TGFA) using HepaRG (AID 2283532); settings: mRNA level, 48 h; actives raise or lower the signal
Outline: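 qRT-PCR read-out of TGFA transcript, normalized to three housekeeping genes, fitted bidirectionally against 0.5% DMSO baseline. Human HepaRG cultures received chemicals for 48 h at eight half-log concentrations, top 100 uM.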

TIMP1, TIMP1 (gene 7076) = assay: LTEA_HepaRG_TIMP1: Life Technologies and Expression Analysis (LTEA) Assay for TIMP1 using HepaRG (AID 2283534); settings: mRNA level, 48 h; actives raise or lower the signal
Outline: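 TIMP1 induction or repression in HepaRG cells after 48 h chemical exposure (eight concentrations, highest 100 uM), assessed by normalized qRT-PCR with bidirectional fitting to DMSO controls.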

[5] = read-out: Tumor necrosis factor receptor 1 (TNFRSF1A), TNFRSF1A (gene 7132); assay: LTEA_HepaRG_TNFRSF1A: Life Technologies and Expression Analysis (LTEA) Assay for Tumor necrosis factor receptor 1 (TNFRSF1A) using HepaRG (AID 2283535); settings: mRNA level, 48 h; actives raise or lower the signal
Outline: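 Assay uses 48 h chemical treatment of differentiated HepaRG monolayers, tested in duplicate at eight concentrations from 100 uM downward in 0.5% DMSO. mRNA is normalized to ACTB, GAPDH and POLR2A, with induction or suppression fitted relative to vehicle.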

[6] = read-out: Thyroid Hormone Responsive (THRSP), THRSP (gene 7069); assay: LTEA_HepaRG_THRSP: Life Technologies and Expression Analysis (LTEA) Assay for Thyroid Hormone Responsive (THRSP) using HepaRG (AID 2283536); settings: mRNA level, 48 h; actives raise or lower the signal
Outline: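 qRT-PCR read-out (Fluidigm TaqMan), housekeeping-normalized (ACTB/GAPDH/POLR2A). HepaRG, 48 h chemical exposure, 8-pt half-log series from 100 uM in 0.5% DMSO, duplicates. Bidirectional curve fit vs 0.5% DMSO baseline.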

[7] = read-out: Cellular tumor antigen p53 (Homo sapiens) (UniProt P04637); assay: LTEA_HepaRG_TP53: Life Technologies and Expression Analysis (LTEA) Assay for Tumor Protein P53 (TP53) using HepaRG (AID 2283537); settings: mRNA level, 48 h; actives raise or lower the signal
Outline: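 Gain or loss of TP53 mRNA signal is scored relative to 0.5% DMSO after 48 h chemical treatment of HepaRG liver cells, tested in duplicate at eight half-log concentrations up to 100 uM.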

[8] = read-out: UDP glucuronosyltransferase (UGT1A1), UGT1A1 (gene 54658); assay: LTEA_HepaRG_UGT1A1: Life Technologies and Expression Analysis (LTEA) Assay for UDP glucuronosyltransferase (UGT1A1) using HepaRG (AID 2283538); settings: mRNA level, 48 h; actives raise or lower the signal
Outline: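 mRNA induction or loss of UGT1A1, by TaqMan qRT-PCR, in duplicate HepaRG wells after 48 h exposure to half-log dilutions topping at 100 uM; DMSO (0.5%) served as baseline.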

[9] = read-out: UDP glucuronosyltransferase (UGT1A6), UGT1A6 (gene 54578); assay: LTEA_HepaRG_UGT1A6: Life Technologies and Expression Analysis (LTEA) Assay for UDP glucuronosyltransferase (UGT1A6) using HepaRG (AID 2283539); settings: mRNA level, 48 h; actives raise or lower the signal
Outline: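 Measures mRNA change in HepaRG hepatic cells exposed 48 h to chemicals (eight-point, maximum 100 uM, 0.5% DMSO vehicle) in serum-free induction medium. Expression normalized to endogenous controls; DMSO served as negative control and baseline.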

[10] = read-out: X-box binding protein 1 (XBP1), XBP1 (gene 7494); assay: LTEA_HepaRG_XBP1: Life Technologies and Expression Analysis (LTEA) Assay for X-box binding protein 1 (XBP1) using HepaRG (AID 2283540); settings: mRNA level, 48 h; actives raise or lower the signal
Outline: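 Eight concentrations (half-log, highest 100 uM, 0.5% DMSO) tested in duplicate on HepaRG cells over 48 h in serum-free induction medium; qRT-PCR of XBP1 normalised to ACTB, GAPDH, POLR2A.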

[11] = LTEA_HepaRG_LDH_cytotoxicity: Cytotoxicity Assessment in the Life Technologies and Expression Analysis (LTEA) Assay (AID 2283563; active = hit-call score of the fitted dose curve at least 0.9, where 1 is the maximum;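 for AC50: LDH activity released into spent culture medium as a marker of cell death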)
Outline: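 Spent-medium LDH after 48 h chemical exposure of HepaRG cells in serum-free induction medium; eight concentrations, half-log dilutions from 100 uM, duplicate wells, fitted upward relative to 0.5% DMSO.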

[12] = TOX21_p53_BLA_p2_viability: Viability Assessment in the Tox21 HCT-116 p53 Agonism Beta-lactamase Assay, Phase 2 (AID 2283591; active = hit-call score of the fitted dose curve at least 0.9, where 1 is the maximum;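 note: compound exposure lasted 16 h at 37 °C; actives lower the ATP signal meaning cytotoxicity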)
Outline: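 HCT116 p53-bla cells, 4000/well, dosed after 5 h plating (217-fold dilution of DMSO stocks) and incubated 16 h at 37C. Viability taken as cellular ATP by CellTiter-Glo luminescence after 30 min RT; signal loss marks cytotoxicity.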

[13] = biological target: Cellular tumor antigen p53 (Homo sapiens) (UniProt P04637); assay: TOX21_p53_BLA_p2_ratio: Tox21 HCT-116 p53 Agonism Beta-lactamase Assay, Ratio, Phase 2 (AID 2283592; active = hit-call score of the fitted dose curve at least 0.9, where 1 is the maximum)
Outline: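 DMSO-normalized, positive-direction endpoint derived from the 460 nm/530 nm FRET ratio in HCT116 p53 beta-lactamase reporter cells exposed 16 h at 37C and loaded with CCF4-AM for 2 h.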

[14] = TOX21_p53_BLA_p3_viability: Viability Assessment in the Tox21 HCT-116 p53 Agonism Beta-lactamase Assay, Phase 3 (AID 2283593; active = hit-call score of the fitted dose curve at least 0.9, where 1 is the maximum;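 note: cells exposed to compound for 16 h before reading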)
Outline: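 HCT116 cells, 4000/well, dosed 5 h after plating by pin transfer (217-fold dilution from DMSO stock) and incubated 16 h at 37C, 5% CO2. Viability read as ATP luminescence with CellTiter-Glo after 30 min at room temperature.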

[15] = TOX21_p53_BLA_p4_viability: Viability Assessment in the Tox21 HCT-116 p53 Agonism Beta-lactamase Assay, Phase 4 (AID 2283597; active = hit-call score of the fitted dose curve at least 0.9, where 1 is the maximum;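 note: hits lower the luminescence signal meaning cytotoxicity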)
Outline: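 In this multiplexed secondary endpoint, HCT116 cells (4000 per well, compound at 5 h, 16 h treatment) received CellTiter-Glo after the beta-lactamase read. Luminescence after 30 min RT reflects ATP, and falling signal marks cytotoxicity.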

[16] = ATG_XTT_Cytotoxicity: Cytotoxicity Assessment in the Attagene TRANS-FACTORIAL HepG2 Assay (AID 2283584; active = hit-call score of the fitted dose curve at least 0.9, where 1 is the maximum)
Outline: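 24 h chemical exposure of reporter-transfected HepG2; XTT signal loss vs DMSO indicates cytotoxicity.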

[17] = biological target: Cellular tumor antigen p53 (Homo sapiens) (UniProt P04637); assay: TOX21_p53_BLA_p3_ratio: Tox21 HCT-116 p53 Agonism Beta-lactamase Assay, Ratio, Phase 3 (AID 2283596; active = hit-call score of the fitted dose curve at least 0.9, where 1 is the maximum)
Outline: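 Cells were seeded at 4000/well, rested 5 h at 37C, then dosed with DMSO compound solutions (217-fold dilution) for 16 h. CCF4-AM substrate was loaded for 2 h at room temperature, and the 460/530 nm emission ratio was fitted for gain of signal versus DMSO.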

Measured: AC50

Chain of Cellular tumor antigen p53 (Homo sapiens) (P04637 whole entry, looked up): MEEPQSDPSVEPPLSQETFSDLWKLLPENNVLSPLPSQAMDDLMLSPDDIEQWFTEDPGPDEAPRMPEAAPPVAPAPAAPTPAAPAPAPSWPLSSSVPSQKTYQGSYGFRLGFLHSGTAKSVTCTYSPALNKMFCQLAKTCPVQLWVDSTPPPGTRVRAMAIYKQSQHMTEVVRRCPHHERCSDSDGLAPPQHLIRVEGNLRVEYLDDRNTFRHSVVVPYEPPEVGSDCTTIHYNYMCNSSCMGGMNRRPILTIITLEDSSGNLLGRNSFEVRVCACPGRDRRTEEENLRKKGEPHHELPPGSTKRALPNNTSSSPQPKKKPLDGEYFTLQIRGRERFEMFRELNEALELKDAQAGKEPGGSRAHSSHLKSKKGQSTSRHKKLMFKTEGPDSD

NC(=O)N(O)[C@@H]1C=C[C@H](Oc2cccc(Oc3ccc(F)cc3)c2)C1
active: [2] 86.1 µM | [3] 76.5 µM | [4] 76.2 µM | [7] 50 µM | [8] 75.5 µM | [9] 75.8 µM | [10] 28.2 µM | [11] 73.5 µM | [13] 66.5 µM | [15] 84.2 µM
inactive: [1] | TIMP1, TIMP1 (gene 7076) | [5] | [6] | [12] | [14]

CCOC(=O)CC(O)(CC(=O)OCC)C(=O)OCC
inactive: [1] | [2] | [3] | [4] | TIMP1, TIMP1 (gene 7076) | [5] | [6] | [7] | [8] | [9] | [10] | [11] | [16] | [12] | [13]

OC1CCCCC1
inactive: [1] | [2] | [3] | [4] | TIMP1, TIMP1 (gene 7076) | [5] | [6] | [7] | [8] | [9] | [10] | [11] | [16] | [13] | [15]

c1ccc2cc3c(ccc4ccccc43)cc2c1
active: [2] 8.09 µM | [3] 13.3 µM | TIMP1, TIMP1 (gene 7076) 10.2 µM | [6] 5.27 µM | [8] 4.24 µM | [10] 17.2 µM
inactive: [1] | [4] | [5] | [7] | [9] | [11] | [16] | [12] | [13] | [14] | [17] | [15]
